This passage reports binding signal results from PMC8384837, “Expanding the binding specificity for RNA recognition by a PUF domain”.

Holding throughout (test): yeast three-hybrid, YBZ-1, SC-Leu-His + 0.5 mM 3-AT, 4 days
What all share (settings): tags: N-Gal4 AD-HA kept; label: inside an RPR1-promoter hybrid RNA with tandem MS2 sites; ssRNA

For one assay, the target named is PUM1 PUF domain R7-LTC (Homo sapiens, UniProt Q14671 828-1176, S1079L;N1080T;E1083C). The gist of the method: (§1)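 The interaction score is the logarithmic change in variant frequency from input to selection. It uses log2, with a pseudocount of 1 for absent variants, and frequencies came from PCR-amplified, Illumina-sequenced repeat regions. The libraries were Pumilio-1 PUF domains randomized at the three base-contacting residues per repeat, co-expressed with matching RNA elements in strain YBZ-1 (LexA–MS2 coat fusion, HIS3 reporter). Plating lasted four days on SC-Leu (input) or SC-Leu-His + 0.5 mM 3-AT (selection).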

In another assay the target is PUM1 PUF domain R7-RPQ (Homo sapiens, UniProt Q14671 828-1176, S1079R;N1080P;E1083Q). An outline of the steps:
as §1

For a further assay, the target named is PUM1 PUF domain R4-EPG (Homo sapiens, UniProt Q14671 828-1176, N971E;H972P;Q975G). The gist of the method:
as §1

The target of the next assay is PUM1 PUF domain R4-GNS (Homo sapiens, UniProt Q14671 828-1176, N971G;H972N;Q975S). The gist of the method: as §1
In a further assay the target is PUM1 PUF domain R3-FRP (Homo sapiens, UniProt Q14671 828-1176, C935F;Q939P). An outline of the steps:
as §1

The target in another assay is PUM1 PUF domain R7-KYW (Homo sapiens, UniProt Q14671 828-1176, S1079K;N1080Y;E1083W). An outline of the steps:
as §1

For another assay, the target named is PUM1 PUF domain R8-KRL (Homo sapiens, UniProt Q14671 828-1176, N1122K;Y1123R;Q1126L). An outline of the steps: as §1
A further assay deals with PUM1 PUF domain R4-NRM (Homo sapiens, UniProt Q14671 828-1176, H972R;Q975M). An outline of the steps:
as §1

For a further assay, the target named is PUM1 PUF domain R8-QWR (Homo sapiens, UniProt Q14671 828-1176, N1122Q;Y1123W;Q1126R). The gist of the method: as §1
The next assay addresses PUM1 PUF domain R4-RHA (Homo sapiens, UniProt Q14671 828-1176, N971R;Q975A). The gist of the method: as §1
A further assay deals with PUM1 PUF domain R5-RYW (Homo sapiens, UniProt Q14671 828-1176, C1007R;R1008Y;Q1011W). The gist of the method:
as §1

A further assay concerns the target PUM1 PUF domain R5-DQQ (Homo sapiens, UniProt Q14671 828-1176, C1007D;R1008Q). An outline of the steps: as §1
For a further assay, the target named is PUM1 PUF domain R8-RWN (Homo sapiens, UniProt Q14671 828-1176, N1122R;Y1123W;Q1126N). An outline of the steps: as §1
In the next assay the target is PUM1 PUF domain R4-VRG (Homo sapiens, UniProt Q14671 828-1176, N971V;H972R;Q975G). The gist of the method: as §1
Another assay deals with T1, PUM1 PUF domain R6-RWV (Homo sapiens, UniProt Q14671 828-1176, N1043R;Y1044W;Q1047V).
T1 sequence: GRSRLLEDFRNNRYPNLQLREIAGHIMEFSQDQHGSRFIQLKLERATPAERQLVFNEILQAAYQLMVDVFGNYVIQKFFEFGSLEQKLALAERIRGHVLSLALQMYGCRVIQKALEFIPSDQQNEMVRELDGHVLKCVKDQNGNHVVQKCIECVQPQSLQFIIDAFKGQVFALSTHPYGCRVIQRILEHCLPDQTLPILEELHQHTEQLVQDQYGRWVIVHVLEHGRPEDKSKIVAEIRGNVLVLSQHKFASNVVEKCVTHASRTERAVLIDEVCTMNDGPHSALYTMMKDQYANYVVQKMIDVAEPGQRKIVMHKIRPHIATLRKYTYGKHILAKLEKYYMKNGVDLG
An outline of the steps:
as §1

Another assay deals with PUM1 PUF domain R1-GGE (Homo sapiens, UniProt Q14671 828-1176, S863G;R864G;Q867E). An outline of the steps: as §1
In the next assay the target is PUM1 PUF domain R5-NCR (Homo sapiens, UniProt Q14671 828-1176, C1007N;R1008C;Q1011R). The gist of the method: as §1
A further assay concerns the target PUM1 PUF domain R2-RKA (Homo sapiens, UniProt Q14671 828-1176, N899R;Y900K;Q903A). An outline of the steps: as §1
A further assay addresses PUM1 PUF domain R5-MHM (Homo sapiens, UniProt Q14671 828-1176, C1007M;R1008H;Q1011M). The gist of the method: as §1
The target of the next assay is PUM1 PUF domain R3-RSH (Homo sapiens, UniProt Q14671 828-1176, C935R;R936S;Q939H). An outline of the steps: as §1

In the case of “GGCUAGAACUAGUGGAUCCCCCGGCGCCCGGCGGCUCGAGCCCGGGUAAGUUUAAAUAGUCUGCAUGCCGCCGGGCGCCAUGCCUGCAGGUCGACUCUAGAAAACAUG”, the values for the binding signal with PUM1 PUF domain R7-LTC and with PUM1 PUF domain R7-RPQ were 3.36 log2 enrichment (interaction score) and 5.16 log2 enrichment (interaction score), respectively.

On to “GGCUAGAACUAGUGGAUCCCCCGGCGCCCGGCGGCUCGAGCCCGGGUAAGUGUAUAUAGUCUGCAUGCCGCCGGGCGCCAUGCCUGCAGGUCGACUCUAGAAAACAUG”, for which the binding signal with PUM1 PUF domain R4-EPG was 2.97 log2 enrichment (interaction score); with PUM1 PUF domain R4-GNS it was 4.46 log2 enrichment (interaction score).

Consider “GGCUAGAACUAGUGGAUCCCCCGGCGCCCGGCGGCUCGAGCCCGGGUAAGUGUAAGUAGUCUGCAUGCCGCCGGGCGCCAUGCCUGCAGGUCGACUCUAGAAAACAUG”, for which the binding signal with PUM1 PUF domain R3-FRP is 2.47 log2 enrichment (interaction score).

Take “GGCUAGAACUAGUGGAUCCCCCGGCGCCCGGCGGCUCGAGCCCGGGUAAGUCUAAAUAGUCUGCAUGCCGCCGGGCGCCAUGCCUGCAGGUCGACUCUAGAAAACAUG”: the binding signal with PUM1 PUF domain R7-KYW is 3.27 log2 enrichment (interaction score); in the assay with PUM1 PUF domain R7-RPQ, 2.7 log2 enrichment (interaction score).

“GGCUAGAACUAGUGGAUCCCCCGGCGCCCGGCGGCUCGAGCCCGGGUAAGUGUACAUAGUCUGCAUGCCGCCGGGCGCCAUGCCUGCAGGUCGACUCUAGAAAACAUG”: in the assay with PUM1 PUF domain R4-GNS, the binding signal is 2.01 log2 enrichment (interaction score).

On to “GGCUAGAACUAGUGGAUCCCCCGGCGCCCGGCGGCUCGAGCCCGGGUAAGUGUAAAUAGUCUGCAUGCCGCCGGGCGCCAUGCCUGCAGGUCGACUCUAGAAAACAUG”, for which the binding signal with PUM1 PUF domain R8-KRL is 1.26 log2 enrichment (interaction score); in the assay with PUM1 PUF domain R4-NRM it was 3.21 log2 enrichment (interaction score); with PUM1 PUF domain R8-QWR, 4.74 log2 enrichment (interaction score); with PUM1 PUF domain R4-RHA, 3.02 log2 enrichment (interaction score); with PUM1 PUF domain R5-RYW it was 2.33 log2 enrichment (interaction score); in the assay with PUM1 PUF domain R5-DQQ it was 2.81 log2 enrichment (interaction score). Besides, the binding signal with PUM1 PUF domain R8-RWN is 4.57 log2 enrichment (interaction score); in the assay with PUM1 PUF domain R4-EPG, 1.2 log2 enrichment (interaction score); with PUM1 PUF domain R4-GNS, 2.34 log2 enrichment (interaction score); in the assay with PUM1 PUF domain R4-VRG, 4.34 log2 enrichment (interaction score); in the assay with PUM1 PUF domain R6-RWV, 5.13 log2 enrichment (interaction score).

For “GGCUAGAACUAGUGGAUCCCCCGGCGCCCGGCGGCUCGAGCCCGGGUAAGUGUAAAUGGUCUGCAUGCCGCCGGGCGCCAUGCCUGCAGGUCGACUCUAGAAAACAUG”, the binding signal with PUM1 PUF domain R1-GGE was 2.22 log2 enrichment (interaction score).

On to “GGCUAGAACUAGUGGAUCCCCCGGCGCCCGGCGGCUCGAGCCCGGGUAAGUGUCAAUAGUCUGCAUGCCGCCGGGCGCCAUGCCUGCAGGUCGACUCUAGAAAACAUG”, for which the binding signal was 5.11 log2 enrichment (interaction score) in the assay with PUM1 PUF domain R5-DQQ and 1.7 log2 enrichment (interaction score) in the assay with PUM1 PUF domain R5-NCR.

Regarding “GGCUAGAACUAGUGGAUCCCCCGGCGCCCGGCGGCUCGAGCCCGGGUAAGUGUAAAGAGUCUGCAUGCCGCCGGGCGCCAUGCCUGCAGGUCGACUCUAGAAAACAUG”, the binding signal with PUM1 PUF domain R2-RKA was 7.14 log2 enrichment (interaction score).

Take “GGCUAGAACUAGUGGAUCCCCCGGCGCCCGGCGGCUCGAGCCCGGGUAAGUGAAAAUAGUCUGCAUGCCGCCGGGCGCCAUGCCUGCAGGUCGACUCUAGAAAACAUG”: in the assay with PUM1 PUF domain R6-RWV, the binding signal was 2.99 log2 enrichment (interaction score).

As for “GGCUAGAACUAGUGGAUCCCCCGGCGCCCGGCGGCUCGAGCCCGGGUAAGUGUUAAUAGUCUGCAUGCCGCCGGGCGCCAUGCCUGCAGGUCGACUCUAGAAAACAUG”, the binding signal with PUM1 PUF domain R5-RYW was 3.92 log2 enrichment (interaction score); in the assay with PUM1 PUF domain R5-NCR, 4.23 log2 enrichment (interaction score).

In the case of “GGCUAGAACUAGUGGAUCCCCCGGCGCCCGGCGGCUCGAGCCCGGGUAAGUGUGAAUAGUCUGCAUGCCGCCGGGCGCCAUGCCUGCAGGUCGACUCUAGAAAACAUG”, in the assay with PUM1 PUF domain R5-MHM, the binding signal was 2.99 log2 enrichment (interaction score).

For the sequence “GGCUAGAACUAGUGGAUCCCCCGGCGCCCGGCGGCUCGAGCCCGGGUAAGCGUAAAUAGUCUGCAUGCCGCCGGGCGCCAUGCCUGCAGGUCGACUCUAGAAAACAUG”, the values for the binding signal with PUM1 PUF domain R8-KRL, with PUM1 PUF domain R8-QWR and in the assay with PUM1 PUF domain R8-RWN were 3.37 log2 enrichment (interaction score), 5.32 log2 enrichment (interaction score) and 0.65 log2 enrichment (interaction score), respectively.

For the sequence “GGCUAGAACUAGUGGAUCCCCCGGCGCCCGGCGGCUCGAGCCCGGGUAAGUGUAAUUAGUCUGCAUGCCGCCGGGCGCCAUGCCUGCAGGUCGACUCUAGAAAACAUG”, in the assay with PUM1 PUF domain R3-RSH, the binding signal was 3.41 log2 enrichment (interaction score).
